# Several values for one entry are separate records, joined by “and”; a condition that tells them apart may be missing. Identical values can stand only once. Unmarked numbers belong to inactive results. Records with an inconclusive call do not appear. Activity calls are given as the source filed them. Unless noted, calls come from the whole dose curve; as a rule, active = well fitted inhibition curve with a large enough effect; inconclusive = small, poorly fitted or top-dose-only effect; inactive = flat fitted curve, though single readings scatter.
# Tests used:
# [1] = Drug repurposing screens with cells derived from glioblastoma tumor samples (AID 1345199); conditions: GBM patient neurospheres viability, ATP luminescence, 48 h; note: nearly all actives have a fitted effect of over 40% in size; note: potency is the fitted concentration of half-maximal effect; for activity, negative = cell killing: % is set by controls: 0 for no effect and ±100 for the full control effect
# In short: (§1)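 Primary testing used CD133+ neurospheres from four GBM patients, seven concentrations, 48 h exposure and ATP-based viability; confirmation added three slower-growing patient lines.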
# astro = control astrocytes; test: as above; conditions: viability, ATP luminescence, 48 h; series mostly up to 45.9 µM
# In short: as §1
# [2] = target: Nuclear receptor subfamily 1 group I member 2 (Rattus norvegicus) (UniProt Q9R1A7); test: qHTS assay for small molecule activators of the rat pregnane X receptor (rPXR) signaling pathway (AID 651751; call rule not given here; note: 0% is about no effect); conditions: rPXR reporter cells, luciferase (One-Glo), 24 h
# [3] = qHTS assay for small molecule activators of the human pregnane X receptor (PXR) signaling pathway (AID 720659; call rule not given here; note: 0% is about no effect); conditions: DPX-2 HepG2 CYP3A4-luciferase, 24 h; series mostly up to 92.3 µM
# [4] = at 20 µM (top of the series), tumour line C
# [5] = at 21.2 µM (top of the series), tumour line B
# [6] = at 45.9 µM (top of the series), tumour line B
# [7] = at 45.9 µM (top of the series), tumour line D
# [8] = at 46.1 µM (top of the series), tumour line C
# [9] = at 46 µM (top of the series), tumour line A
# Chain of Nuclear receptor subfamily 1 group I member 2 (Rattus norvegicus) (Q9R1A7 whole entry, looked up): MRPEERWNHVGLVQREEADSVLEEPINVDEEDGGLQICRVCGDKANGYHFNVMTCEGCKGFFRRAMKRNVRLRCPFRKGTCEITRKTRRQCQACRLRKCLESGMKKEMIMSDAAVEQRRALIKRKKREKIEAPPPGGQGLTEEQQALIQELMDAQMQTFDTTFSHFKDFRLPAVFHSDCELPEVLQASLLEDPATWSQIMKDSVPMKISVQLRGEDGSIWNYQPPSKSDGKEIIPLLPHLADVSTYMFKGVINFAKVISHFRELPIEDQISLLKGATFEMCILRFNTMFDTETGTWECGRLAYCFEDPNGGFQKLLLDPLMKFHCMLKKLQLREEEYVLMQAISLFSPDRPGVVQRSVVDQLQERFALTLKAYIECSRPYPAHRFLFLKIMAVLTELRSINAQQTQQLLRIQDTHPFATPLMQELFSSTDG
smiles,measurement,setting,value
CN[C@@H]1[C@@H](O)[C@@H](O[C@@H]2[C@@H](O)[C@H](OC3OC(CN)=CCC3N)[C@@H](N)C[C@H]2N)OC[C@]1(C)O (some centres not stated),"activity, negative = cell killing",[1]; [4],5.74%
same,"activity, negative = cell killing",[1]; [5],-6.65%
same,"activity, negative = cell killing","[1]; at 21.3 µM (top of the series), tumour line A",-25.4%
same,Potency,astro,inactive
OC[C@H]1O[C@@H](O[C@H]2[C@H](O)[C@@H](O)[C@H](O)O[C@@H]2CO)[C@H](O)[C@@H](O)[C@@H]1O,"activity, negative = cell killing",[1]; [6],-9.2%
same,"activity, negative = cell killing",[1]; [7],6.26%
same,"activity, negative = cell killing",[1]; [8],-13.5%
same,Potency,astro,inactive
OB(O)O,"activity, negative = cell killing",[1]; [6],-12.9%
same,"activity, negative = cell killing",[1]; [7],-13.8%
same,"activity, negative = cell killing",[1]; [9],-26.5%
same,"activity, negative = cell killing",[1]; [8],5.29%
same,max response,[2],1.69% and 5.36%
same,outcome,[3],inactive
CCCCC,"activity, negative = cell killing",[1]; [6],-6.65%
same,"activity, negative = cell killing",[1]; [7],-7.88%
same,"activity, negative = cell killing",[1]; [9],-21.1%
same,"activity, negative = cell killing",[1]; [8],22.7%
same,Potency,astro,inactive
same,max response,[2],-1.73%
same,outcome,[3],inactive
CCOC(C)OCC,"activity, negative = cell killing",[1]; [6],-4.71%
same,"activity, negative = cell killing",[1]; [7],-10.7%
same,"activity, negative = cell killing",[1]; [9],-12.1%
same,"activity, negative = cell killing",[1]; [8],-14.4%
same,Potency,astro,inactive
same,max response,[2],0.058%
same,outcome,[3],inactive
CCOc1ccc(NC(=S)Nc2ccc(OCC)cc2)cc1,"activity, negative = cell killing",[1]; [6],-13.1%
same,"activity, negative = cell killing",[1]; [7],-11.1%
same,"activity, negative = cell killing",[1]; [8],-27.8%
same,Potency,astro,inactive
CNC(=O)[C@H](Cc1c[nH]c2ccccc12)NC(=O)[C@@H](CC(=O)NO)CC(C)C,"activity, negative = cell killing",[1]; [6],-23.5%
same,"activity, negative = cell killing",[1]; [7],-19.3%
same,"activity, negative = cell killing",[1]; [8],-23.8%
same,Potency,astro,inactive
Cc1cc(C)c(NC(=O)C[C@H](CC(=O)O)c2cccc3ccccc23)c(C(=O)N2CCC3(CCCC3)CC2)c1,"activity, negative = cell killing",[1]; [6],-14%
same,"activity, negative = cell killing",[1]; [7],2.34%
same,"activity, negative = cell killing",[1]; [8],-29.7%
same,Potency,astro,inactive
O=C(O)COc1ccccc1/C=N/NC(=O)c1ccncc1,"activity, negative = cell killing",[1]; [6],-7.55%
same,"activity, negative = cell killing",[1]; [7],5.85%
same,"activity, negative = cell killing",[1]; [8],-10.4%
same,Potency,astro,inactive
NC(=O)c1cc[n+](CC2=C(C(=O)O)N3C(=O)[C@@H](NC(=O)C(c4ccccc4)S(=O)(=O)[O-])[C@H]3SC2)cc1 (some centres not stated),"activity, negative = cell killing",[1]; [4],7.27%
same,"activity, negative = cell killing",[1]; [5],-0.0366%
same,"activity, negative = cell killing","[1]; at 21.2 µM (top of the series), tumour line D",-7.97%
same,Potency,astro,inactive
CC(O)[C@H]1CC[C@H]2[C@@H]3CC[C@@H]4C[C@@H](O)CC[C@]4(C)[C@H]3CC[C@]12C (some centres not stated),"activity, negative = cell killing",[1]; [6],-13.1%
same,"activity, negative = cell killing",[1]; [7],-23.2%
same,"activity, negative = cell killing",[1]; [8],18.8%
same,Potency,astro,inactive
OCC(O)CO,"activity, negative = cell killing",[1]; [6],-10.1%
same,"activity, negative = cell killing",[1]; [7],-10.7%
same,"activity, negative = cell killing",[1]; [9],-18.9%
same,"activity, negative = cell killing",[1]; [8],6.43%
same,Potency,astro,inactive
same,max response,[2],-2.39% and -3.75%
same,outcome,[3],inactive
C(=C\c1ccncc1)/c1ccccc1,"activity, negative = cell killing",[1]; [6],-13.9% and -17.3%
same,"activity, negative = cell killing",[1]; [7],-13.7% and -5.95%
same,"activity, negative = cell killing",[1]; [8],-11.5%
same,Potency,astro,inactive
CC[C@H]1OC(=O)[C@H](C)[C@@H](O[C@H]2C[C@@](C)(OC)[C@@H](O)[C@H](C)O2)[C@H](C)[C@@H](O[C@@H]2O[C@H](C)C[C@H](N(C)C)[C@H]2O)[C@](C)(O)C[C@@H](C)CN(C)[C@H](C)[C@@H](O)[C@]1(C)O,"activity, negative = cell killing",[1]; [6],-13.7%
same,"activity, negative = cell killing",[1]; [7],-25.4%
same,"activity, negative = cell killing",[1]; [8],-5.95%
same,Potency,[1]; tumour line A,5.01 µM (active)
same,Potency,astro,inactive
same,max response,[2],-1.6%
same,outcome,[3],inactive
Cc1ncc[nH]1,"activity, negative = cell killing",[1]; [6],-1%
same,"activity, negative = cell killing",[1]; [7],-14.2%
same,"activity, negative = cell killing",[1]; [9],-4.28%
same,"activity, negative = cell killing",[1]; [8],-3.58%
same,Potency,astro,inactive
same,max response,[2],1.58%
same,outcome,[3],inactive
O=S(=O)(O)CCCS(=O)(=O)O,"activity, negative = cell killing",[1]; [6],-8.81%
same,"activity, negative = cell killing",[1]; [7],-10.4%
same,"activity, negative = cell killing",[1]; [8],-13.4%
same,Potency,astro,inactive
O=c1[nH]c(=O)n([C@H]2C[C@H](O)[C@@H](CO)O2)cc1/C=C/Br,"activity, negative = cell killing",[1]; [6],-10.7%
same,"activity, negative = cell killing",[1]; [7],-3.23%
same,"activity, negative = cell killing",[1]; [8],-17.1%
same,Potency,astro,inactive
OCc1ccccc1,"activity, negative = cell killing",[1]; [6],-6.55%
same,"activity, negative = cell killing",[1]; [7],18%
same,"activity, negative = cell killing",[1]; [9],-25.4%
same,"activity, negative = cell killing",[1]; [8],15.3%
same,Potency,astro,inactive
same,max response,[2],22.6%
same,outcome,[3],inactive
CCOC(=O)Cc1ccc(-c2ccccc2)cc1,"activity, negative = cell killing",[1]; [6],-6.74%
same,"activity, negative = cell killing",[1]; [7],-7.57%
same,"activity, negative = cell killing",[1]; [8],36.2%
same,Potency,astro,inactive
O=C(CCCCCCCCCCCCC1CCCC1)Nc1ccc(S(=O)(=O)c2ccc(NC(=O)CCCCCCCCCCCCC3CCCC3)cc2)cc1,"activity, negative = cell killing",[1]; [6],0.38%
same,"activity, negative = cell killing",[1]; [7],-17.2%
same,"activity, negative = cell killing",[1]; [8],-32.4%
same,Potency,astro,inactive
NCC[C@H](O)C(=O)N[C@@H]1C[C@H](N)[C@@H](O[C@H]2O[C@H](CN)[C@@H](O)[C@H](O)[C@H]2O)[C@H](O)[C@H]1O[C@H]1O[C@H](CO)[C@@H](O)[C@H](N)[C@H]1O,"activity, negative = cell killing",[1]; [6],-16.5%
same,"activity, negative = cell killing",[1]; [7],-17.9%
same,"activity, negative = cell killing",[1]; [8],-4.11%
same,Potency,astro,inactive
CCOc1ccc(S(=O)(=O)O)c2cccnc12,"activity, negative = cell killing",[1]; [6],-12%
same,"activity, negative = cell killing",[1]; [7],-2.86%
same,"activity, negative = cell killing",[1]; [8],-26.7%
same,Potency,astro,inactive
O=C(CCCN1CCC(C(=O)c2ccc(F)cc2)CC1)c1ccc(F)cc1,"activity, negative = cell killing",[1]; [6],-22%
same,"activity, negative = cell killing",[1]; [8],-4.95%
same,Potency,[1]; tumour line A,8.91 µM (active)
same,Potency,astro,inactive
